# The sample as a whole holds a higher share of hits than the screen did.
# RmlCD inh mix: RmlC/RmlD inhibition, mixture screen; RmlC/RmlD coupled enzyme inhibition, 384-well mixture HTS; inhibition, % at 5.5 µM; 110,000 tested, 0.39% active; AID 1532; in the data active = inhibition above about 30%, passing the limit was not always enough; inconclusive = no clear call, values can overlap the other calls
# HIV RNase H inh-1: blocks HIV-1 RNase H cleavage of RNA/DNA duplex; P04585; RT-RNase H RNA/DNA duplex cleavage, fluorescence; 65,000 tested, 1.9% active; inhibition, % at 10 µM; in the data active = inhibition above about 50%
# HIV RNase H inh-2: confirmation of HIV-1 reverse transcriptase RNase H inhibitors; shares compounds with HIV RNase H inh-1; Recombinant RT RNase H, fluorescent RNA/DNA duplex cleavage; inhibition, % at 10 µM; 1,000 tested, 39% active; AID 651; in the data active = inhibition above about 48%; inconclusive = no clear call, values can overlap the other calls
# An asterisk follows results filed as active; ? = inconclusive; / = no result shown.
SMILES,RmlCD inh mix,HIV RNase H inh-1,HIV RNase H inh-2
CSCSC1=C(C#N)C(c2ccccc2Cl)C(C(C)=O)=C(C)N1 (stereo unspecified),-3,70*,42
CCCS(=O)(=O)c1c(S(=O)(=O)CCC)c2cnccn2c1C(=O)c1ccc(Cl)cc1,-13,/,/
COC(=O)c1ccccc1NC(=O)C1CCN(C(=O)c2cc(OC)c(OC)c(OC)c2)CC1,-10,/,/
Cc1ccc(N2C(N)=C(C#N)C(c3cccnc3)C3=C2CCCC3=O)cc1 (stereo unspecified),/,24,/
COc1ccc(Br)cc1C1CC(=O)N2CN(C)CSC2=C1C#N (stereo unspecified),8,80*,64*
O=C(Sc1nnnn1C1CCCCC1)c1cccs1,7,62*,40
COc1ccc2nc(S(=O)Cc3ncc(C)c(OC)c3C)[nH]c2c1 (stereo unspecified),-10,76*,18
CCn1c(SCC(=O)c2ccc(O)c(O)c2)nnc1-c1ccccc1OC,-4,81*,62*
CCCc1cc(C(=O)Nc2sc(C)c(C)c2C(=O)OCC)no1,-32,86*,67*
O=C(O)c1ccc2c(c1)NC(=O)C(N1CCCC1)S2 (stereo unspecified),12,92*,63*
Cc1ccc(NCN2C(=O)C3CC=C(Cl)CC3C2=O)cc1 (stereo unspecified),3,/,/
CCn1c(Cc2ccccc2)nnc1SCC(=O)Nc1nc(C)cs1,8,/,/
COC(=O)CN1C(=O)C(O)(CC(=O)c2ccc(C)cc2)c2ccccc21 (stereo unspecified),-19,54*,-1
Cc1ccc(/C=c2\sc3nc(-c4ccco4)nn3c2=O)o1,-12,30,/
CN1/C(=C/C(=O)c2cccs2)Sc2ccccc21,-15,/,/
O=C(CSc1nnc(Cc2ccccc2)o1)Nc1ccc2c(c1)OCO2,-11,/,/
COc1ccc(CC(=O)Nc2ccc(-c3noc(-c4cccc(OC)c4)n3)cc2)cc1,7,79*,62*
C=CCOC(=O)C1=C[C@H](c2coc3ccccc3c2=O)[C@@H](CCCO)[C@H](OCC)O1,-16,/,/
Cc1nn(-c2ccccc2)c2[nH]c(=O)c(CNc3ccc4c(c3)OCCO4)cc12,4,80*,11
CCOc1cc(S(=O)(=O)NCC2OCCc3ccccc32)c(OCC)cc1-n1cnnn1 (stereo unspecified),-5,-3,/
Cc1ccc(-c2nnn(CC(=O)N3CCCCC3)n2)c(-n2cnnn2)c1,5,82*,13
Nc1nnc(-c2ccc(F)cc2)s1,-10,17,/
O=C(C1=C[C@H](c2ccc(Br)cc2)C[C@H](OCCCCO)O1)N1CCN(Cc2ccccc2)CC1,-240,/,/
COC(=O)C[C@H]1c2cc(F)cc(F)c2S(=O)(=O)N1C1CCN(Cc2ccccc2)CC1,-5,/,/
CC(C)c1nc(=S)c2ccccc2[nH]1,4,23,/
SMILES,RmlCD inh mix,HIV RNase H inh-1,HIV RNase H inh-2
O=C(O)c1cc(-c2ccccc2)nc2ccccc12,4,-7,/
COc1ccc(N2CSC3=C(C#N)C(c4cc(OC)ccc4OC)CC(=O)N3C2)c(OC)c1 (stereo unspecified),6,86*,67*
CC(C)OC(=O)CSc1nnc(-c2ccc(C(C)(C)C)cc2)n1N,/,82*,63*
C=CCn1c(SCc2cc(=O)n3ccsc3n2)nnc1C1CCCCC1,6,67*,-1
CCN1CCN(C(=S)c2ccc(Br)cc2)CC1,3,/,/
O=C(Nc1cccnc1)c1ccc2snnc2c1,-9,-2,/
O=C(c1ccc2ccccc2n1)N1CCN(c2ccccc2O)CC1,-2,/,/
COc1ccccc1NS(=O)(=O)c1ccc2c(c1)n(C)c(=O)n2C,9,/,/
Cc1ccc(C)c(Cn2c(=O)n(CCCC(=O)NCc3ccco3)c(=O)c3sccc32)c1,6,/,/
C/C(=N\NC(=O)c1cccc(S(=O)(=O)Nc2ccccc2Cl)c1)c1ccc(-n2ccnc2)cc1,-1,/,/
Cc1cc(NC(=O)CCC(=O)N(CC(=O)NCC2CCCO2)c2ccc3c(c2)OCCO3)no1 (stereo unspecified),-33,/,/
S=C(c1ccc(Cl)cc1)N1CCOCC1,3,90*,58*
COc1cc(-c2nnc3sc(Cc4ccccc4)nn23)cc(OC)c1OC,4,10,/
O=C(Nc1ccc(N2CCN(C(=O)c3ccco3)CC2)c(Cl)c1)c1c(F)c(F)c(F)c(F)c1F,-8,15,/
Cc1cc(-c2nn3c(-c4ccccc4)nnc3s2)c2ccccc2n1,-10,82*,63*
CCOC(=O)c1[nH]c2ccc(OC)cc2c1NC(=O)CN1CCC2(CC1)OCCO2,34,74*,33
Cc1ccccc1NC(NC(=O)c1cccs1)C(Cl)(Cl)Cl (stereo unspecified),-10,/,/
CC1(c2nnc(-c3ccncc3)o2)CC(c2ccccc2)=NO1 (stereo unspecified),-8,/,/
O=C(NCc1cccc(C(F)(F)F)c1)C1CC2Cn3c(nc4ccccc43)C2N1Cc1ccccc1 (stereo unspecified),4,/,/
Cn1ccnc1SCC(=O)Nc1cc(C(F)(F)F)ccc1N1CCOCC1,-5,/,/
CCOC(=O)N1CCC(N2C(=O)c3ccc(C(=O)NC4CCCCCC4)cc3C2=O)CC1,/,64*,47
CC(C)Cn1c2c(c(O)c(C(=O)Nc3ncccc3O)c1=O)CCCC2,6,8,/
O=C(O)c1cnc2ccccc2n1,8,82*,17
Cc1ccc(S(=O)(=O)Nc2cc(C)c(O)c(S(=O)(=O)c3ccc(C)cc3)c2)cc1,9,/,/
COc1cccc(-n2nnnc2SCC(=O)Nc2ccc(C(C)=O)cc2)c1,5,/,/
SMILES,RmlCD inh mix,HIV RNase H inh-1,HIV RNase H inh-2
Cc1cc(C)cc(N(CC(=O)NCc2cccnc2)S(C)(=O)=O)c1,6,-9,/
Cc1ccsc1/C=c1\sc2ncnn2c1=O,-2,2,/
Cc1oc2cc(O)ccc2c(=O)c1N1C(=O)c2ccccc2C1=O,4,3,/
O=S(=O)(c1cccc(-c2cn3cccnc3n2)c1)N1CCCCCC1,-25,47,/
Cc1ccc(CCNC(=O)C2CC(c3ccc(C(F)(F)F)cc3)=NO2)cc1 (stereo unspecified),-10,/,/
Cc1cccc(-n2ncc3c(Nc4ccc(F)cc4)ncnc32)c1,4,-19,/
COc1ccc(N2CSC3=C(C#N)C(c4cccs4)CC(=O)N3C2)cc1 (stereo unspecified),34,68*,?
CC(C)C(c1nnnn1C1CCCCC1)N1CCc2ccccc21 (stereo unspecified),9,/,/
O=C(O)c1cc(C(F)(F)F)nc2c(C(F)(F)F)cccc12,-6,/,/
CCOC(=O)c1c(N)ssc1=S,5,85*,?
O=C(COC(=O)c1cc(-c2ccco2)nc2ccccc12)NCc1ccccc1,-27,/,/
C[C@@H]1CCC[C@@]2(O[C@H](CCO)C[C@H](O)[C@H]2O)O1,6,/,/
c1ccc2c(c1)ncn2Cc1nnc2sc(-c3ccc4c(c3)OCO4)nn12,5,69*,61*
CC(=O)Oc1cc2cccc(OC(C)=O)c(=O)c2c(OC(C)=O)c1OC(C)=O,-3,/,/
COCCN1CSC(=S)N(Cc2ccco2)C1,4,63*,-8
O=C(NCCCc1ccccc1)c1cnc2n(c1=O)CCS2,14,72*,32
NNc1nnc(-c2ccccc2)c(-c2ccccc2)n1,5,/,/
COC(=O)C1=C(C(=O)OC)[C@@H]2N(Cc3ccccc3)c3ccccc3[C@@]23C[C@@H](C(=O)OC)N=C3N1,6,/,/
c1ccc2c(c1)nc1n2C2(N3CCOCC3)CCCC2C1N1CCOCC1 (stereo unspecified),/,-17,/
CC(C)(C)N1OC2CC1c1nc3ccccc3n1C2 (stereo unspecified),4,/,/

# Screens as filed in PubChem BioAssay.
